The source of these data is the supplement of paper PMC6555819.

Assay in all cases: PBM binding z-score (relative to random genomic background probes); higher = stronger binding; sequences stand for … in GC…GCGATTGACAGCGTAGAATGAAGG
The subject of test [1] is FXR:RXRa (NR concentration 270 nM, RXRa partner concentration 90 nM). Summed up: (§1)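 Scanned fluorescence from custom Agilent 4×180K protein-binding microarrays was regression-normalized. Binding z-scores use random background probes as reference. Ligand-free nuclear receptor dimers were incubated on the arrays for 1 h and detected with antibodies against each partner (one per run).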

Test [2] concerns LXRa:RXRa (NR concentration 270 nM, RXRa partner concentration 90 nM). Summed up: as §1
Test [3] concerns LXRa homodimer (NR concentration 270 nM). The gist of the method: as §1
For test [4], the system named is LXRb:RXRa (NR concentration 270 nM, RXRa partner concentration 90 nM). Summed up:
as §1

For test [5], the system named is LXRb homodimer (NR concentration 270 nM). The gist of the method:
as §1

For test [6], the system named is PPARa:RXRa (NR concentration 270 nM, RXRa partner concentration 90 nM). The gist of the method:
as §1

The subject of test [7] is PPARg:RXRa (NR concentration 180 nM, RXRa partner concentration 90 nM). The gist of the method: as §1
Test [8] deals with PPARg:RXRa 270nM:90nM, anti-RXR (NR concentration 270 nM, RXRa partner concentration 90 nM). Summed up:
as §1

Test [9] concerns PPARg:RXRa 30nM:10nM, anti-RXR (NR concentration 30 nM, RXRa partner concentration 10 nM). Summed up: as §1
Test [10] concerns PPARg:RXRa 90nM:30nM, anti-RXR (NR concentration 90 nM, RXRa partner concentration 30 nM). The gist of the method:
as §1

Take CTCTAAAGGTCGGTTGAGGTGAGTATACGGATAA: the PBM binding z-score came to 2.41 in test [1]; 2.21 in test [2]; 0.211 in [3]; 1.61 in [4]; 0.152 in test [5]; 2.87 in [6]. Further, the PBM binding z-score was determined as 0.622 in test [7], 1.44 in test [8], 0.122 in test [9] and 0.958 in test [10].
Regarding TCTAGTTGGTCACGGATGTCACACACGACGGGTA, the PBM binding z-score was 0.669 in [1]; 0.373 in test [2]; 0.422 in [3]; 0.666 in test [4]; 0.393 in test [5]; 1.18 in [6]. Further, the PBM binding z-score in test [7] is 1.32; in test [8], 2.25; in [9] it was 3.22; in [10], 2.84.
Consider TCGAGTAGGTTAGTCGGGGCATTGAGCCAACATA, for which the PBM binding z-score in test [1] was -0.211; in test [2], -0.326; in test [3], -0.78; in test [4], 0.048; in test [5], -1.23; in test [6], 0.416. The PBM binding z-score in test [7] is -0.175; in test [8], 0.835; in test [9], 1; in test [10] it was 0.777.
On to CGAGCTAGGTCATCCAGGACAGTGAATACATTGA, for which the PBM binding z-score stood at 4.29 in test [1]; 2.49 in test [2]; 0.492 in [3]; 1.96 in [4]; 0.0673 in test [5]; 3.54 in test [6]. In addition, the PBM binding z-score came out at 2.6 in [7], 2.25 in test [8], 0.528 in test [9] and 1.35 in test [10].
In the case of CCTACTGCGCCATCAGGTCATTGATATCAACGTT, the PBM binding z-score in test [1] is 1.39; in test [2], 1.32; in test [3] it was 1.7; in test [4], 2.2; in test [5] it was 1.17; in test [6], 1.73. The PBM binding z-score in test [7] is 0.376; in test [8], 0.994; in test [9], 0.212; in [10], 0.573.
In the case of CCTTACGGGTCACTGACAGTTTATAGCATTTGGA, the PBM binding z-score in test [1] is 5.44; in test [2], 4.17; in [3], 0.494; in [4], 3.4; in [5], -0.118; in test [6], 5.18. Besides, the PBM binding z-score is 4.21 in test [7], 4.37 in test [8], 1.57 in [9] and 3.25 in test [10].
With CCTATTAGCTGACCATAAGGGCAACCGAAGCTCG, the PBM binding z-score in [1] was 0.524; in test [2] it was 0.335; in test [3], 0.221; in [4], 0.0745; in [5] it was 0.36; in test [6], 0.273. Also, the PBM binding z-score in test [7] was 0.333; in test [8], -0.0328; in test [9], -0.243; in [10] it was -0.184.
With AGTCAAAGATCATCTAGGTAACGTAAGATATGCT, the PBM binding z-score in [1] was -0.125; in [2], 0.0142; in [3], -0.0346; in test [4] it was -0.0476; in [5] it was -0.391; in test [6], 0.828. The PBM binding z-score in test [7] worked out at 1.67; in test [8] it was 1.54; in [9], 0.643; in test [10], 1.16.
For the sequence ACTAGCAGGCCAAGTTTGAGTCACTCAAACAAAG, the PBM binding z-score was -0.527 in test [1]; -0.601 in test [2]; -0.503 in [3]; -0.529 in test [4]; -0.797 in test [5]; -0.0783 in test [6]. In addition, the PBM binding z-score in test [7] is -0.147; in test [8], -0.486; in test [9] it was -0.4; in test [10], -0.496.
Turning to TCTATTAGTTGAAGGGCAACCGTCGAGTCCGTTT, the PBM binding z-score was determined as 0.742 in [1]; 0.933 in [2]; 0.368 in [3]; 0.792 in [4]; 0.191 in [5]; 0.493 in test [6]. In addition, the PBM binding z-score is -0.355 in [7], 2.08 in test [8], 3.65 in [9] and 2.84 in [10].
For the sequence CAGCCTAGGTCAGGGCCGGTATAGGAGGAACGTT, the PBM binding z-score was 1.62 in test [1]; 0.777 in [2]; -0.703 in test [3]; 0.466 in test [4]; -1.51 in test [5]; 1.97 in [6]. The PBM binding z-score in test [7] was 0.482; in test [8] it was 0.692; in test [9], -0.326; in test [10], -0.0222.
Consider TAGCCTAGGTCATGGGCCAGCATACCACGCGAAC, for which the PBM binding z-score in test [1] is 4.04; in test [2], 3.14; in [3] it was 0.0336; in test [4], 2.05; in [5], -0.463; in [6] it was 3.9. Further, the PBM binding z-score in test [7] was 3.38; in test [8] it was 3.53; in [9], 1.26; in test [10] it was 2.69.
